# Whole data set: some 1,600 compounds, median “Hit score” near 0.13, cut for the highest 2% near 0.46. What follows is part of a selection rich in the highest values, with near analogues and random picks from the rest.
# Test system: SARS-CoV-2
# Assay: Antiviral activity against SARS-CoV-2 (USA-WA1/2020 strain) measured by imaging in HRCE cells at MOI 0.4 after 96 hrs (reported as hit score from 0-1 for on-disease vs off-disease activity: scores >0.6 considered hits)
# Type: functional, Homo sapiens
row,Compound,Hit score
1,CC(C)OC(=O)CCC/C=C\C[C@@H]1[C@@H](/C=C/C(F)(F)COc2ccccc2)[C@H](O)C[C@@H]1O [TAFLUPROST],0.14
2,CC(=O)O[C@]1(C(C)=O)CC[C@H]2[C@@H]3C=C(C)C4=CC(=O)CC[C@@H]4[C@H]3CC[C@@]21C [NOMEGESTROL ACETATE],0.2782
3,COc1cc(C)c2c(Oc3cccc(C(F)(F)F)c3)c(OC)cc(NC(C)CCCN)c2n1.O=C(O)CCC(=O)O (stereo unspecified) [TAFENOQUINE SUCCINATE],0.101
4,C=C1CC[C@H](O)C/C1=C/C=C1\CCC[C@]2(C)[C@@H]([C@H](C)CCCC(C)C)CC[C@@H]12 [CHOLECALCIFEROL],0.2186
5,CCC(c1ccccc1)c1c(O)c2ccccc2oc1=O (stereo unspecified) [PHENPROCOUMON],0.1829
6,Cc1cc(-c2ccc(/N=N/c3ccc4c(S(=O)(=O)[O-])cc(S(=O)(=O)[O-])c(N)c4c3O)c(C)c2)ccc1/N=N/c1ccc2c(S(=O)(=O)[O-])cc(S(=O)(=O)[O-])c(N)c2c1O.[Na+].[Na+].[Na+].[Na+] [EVANS BLUE],0.2486
7,COC(=O)N[C@H](C(=O)N1CCC[C@H]1c1nc(-c2ccc3c(c2)O[C@@H](c2ccccc2)n2c-3cc3cc(-c4c[nH]c([C@@H]5CCCN5C(=O)[C@@H](NC(=O)OC)C(C)C)n4)ccc32)c[nH]1)C(C)C [ELBASVIR],-0.03781
8,CC(C)CN(C[C@@H](O)[C@H](Cc1ccccc1)NC(=O)O[C@H]1CO[C@H]2OCC[C@H]21)S(=O)(=O)c1ccc(N)cc1,0.38
9,N[C@@H]1[C@H]2CN(c3nc4c(cc3F)c(=O)c(C(=O)O)cn4-c3ccc(F)cc3F)C[C@@H]12 [TROVAFLOXACIN],0.134
10,CCCCCC(=O)O[C@]1(C(C)=O)CC[C@H]2[C@@H]3CCC4=CC(=O)CC[C@]4(C)[C@H]3CC[C@@]21C [HYDROXYPROGESTERONE CAPROATE],0.1371
11,CC[C@H](Nc1ncnc2[nH]cnc12)c1nc2cccc(F)c2c(=O)n1-c1ccccc1 [IDELALISIB],0.4259
12,C=CC(=O)Nc1cccc(Oc2nc(Nc3ccc(N4CCN(C)CC4)cc3)nc3ccsc23)c1 [OLMUTINIB],0.2407
13,CCC(C)(C)C(=O)O[C@H]1C[C@@H](C)C=C2C=C[C@H](C)[C@H](CC[C@@H]3C[C@@H](O)CC(=O)O3)[C@H]21 [SIMVASTATIN],0.1206
14,COc1ccccc1OC(=O)c1ccccc1OC(C)=O [GUACETISAL],0.1414
15,CO[C@H]1/C=C/O[C@@]2(C)Oc3c(C)c(O)c4c(O)c(cc(O)c4c3C2=O)NC(=O)/C(C)=C\C=C\[C@H](C)[C@H](O)[C@@H](C)[C@@H](O)[C@@H](C)[C@H](OC(C)=O)[C@@H]1C [RIFAMYCIN],0.1815
16,Cc1ccc(/C=C2\CNC/C(=C\c3ccc(C)cc3)C2=O)cc1.Cl,0.05741
17,O=C(O)COCCN1CCN([C@H](c2ccccc2)c2ccc(Cl)cc2)CC1 [LEVOCETIRIZINE],-0.05445
18,O=C(O)c1ccccc1C(=O)Nc1ccc(S(=O)(=O)Nc2nccs2)cc1 [PHTHALYLSULFATHIAZOLE],0.0541
19,Cn1cnc2c(F)c(Nc3ccc(Br)cc3F)c(C(=O)NOCCO)cc21 [BINIMETINIB],0.0233

row,Compound,Hit score
1,COc1cc2c(Oc3ccc4[nH]c(C)cc4c3F)ccnc2cc1OCC1(N)CC1 [CATEQUENTINIB],0.165
2,CCC(CC)COC(=O)[C@H](C)N[P@](=O)(OC[C@H]1O[C@@](C#N)(c2ccc3c(N)ncnn23)[C@H](O)[C@@H]1O)Oc1ccccc1,0.9631
3,C[C@@H]1C[C@H]2[C@@H]3CCC4=CC(=O)C=C[C@]4(C)[C@@]3(F)[C@@H](O)C[C@]2(C)[C@@]1(O)C(=O)COP(=O)([O-])[O-].[Na+].[Na+] [DEXAMETHASONE SODIUM PHOSPHATE],0.2627
4,N#Cc1cc2c(cc1[N+](=O)[O-])=NC(=O)C(=O)N=2,0.1284
5,CCCCc1nc(C)c(CC(=S)N(C)C)c(=O)n1Cc1ccc(-c2ccccc2-c2nnn[nH]2)cc1,0.1262
6,CCN(CC)C(=O)Nc1ccc(OCC(O)CNC(C)(C)C)c(C(C)=O)c1 (stereo unspecified) [CELIPROLOL],0.5089
7,CCOC(=O)CSCCC1NC(C(=O)O)CS1 (stereo not drawn) [LETOSTEINE],0.08225
8,Cc1cccc(C)c1NC(=O)CN1CCN(CCCC(c2ccc(F)cc2)c2ccc(F)cc2)CC1 [LIDOFLAZINE],0.2006
9,CC(C)(C)CC(C)(C)c1ccc(OCCOCC[N+](C)(C)Cc2ccccc2)cc1 [BENZETHONIUM],0.03086
10,N#Cc1ccnc(N2C(=O)CC[C@H]2C(=O)N(c2cncc(F)c2)[C@H](C(=O)NC2CC(F)(F)C2)c2ccccc2Cl)c1 [IVOSIDENIB],0.2722
11,OC(CCN1CCCC1)(c1ccccc1)C1CCCCC1 (stereo unspecified) [PROCYCLIDINE],0.2175
12,C#Cc1cccc(Nc2ncnc3cc4c(cc23)OCCOCCOCCO4)c1 [ICOTINIB],0.1043
13,CNC(=O)c1cc(Oc2ccc(NC(=O)Nc3ccc(Cl)c(C(F)(F)F)c3)cc2)ccn1 [SORAFENIB],0.2484
14,OC(CCN1CCCCC1)(c1ccccc1)C1CCCCC1 (stereo unspecified) [TRIHEXYPHENIDYL],0.4673
15,N#Cc1c(N2C[C@@H]3NCCO[C@H]3C2)c(F)cc2c(=O)c(C(=O)O)cn(C3CC3)c12 [FINAFLOXACIN],0.04952
16,COc1cccc(N2CCN(C3=Nc4c(F)cccc4[C@H](CC(=O)O)N3c3cc(C(F)(F)F)ccc3OC)CC2)c1 [LETERMOVIR],0.3651
17,CC(C)(C)NCC(O)c1cc(Cl)c(N)c(Cl)c1 (stereo not drawn) [CLENBUTEROL],-0.07437
18,NS(=O)(=O)c1cc(-c2nnn[nH]2)c(NCc2cccs2)cc1Cl [AZOSEMIDE],0.09549
19,CCCCCCCCCCCC(=O)OCC(O)CO (stereo not drawn) [GLYCEROL MONOLAURATE],0.1728

row,Compound,Hit score
1,COc1ccc(C(=O)N2CCN(c3ccc4c(c3)CCC(=O)N4)CC2)cc1OC [VESNARINONE],0.09463
2,Cl.OC(CNCC(O)C1CCc2cc(F)ccc2O1)C1CCc2cc(F)ccc2O1 (stereo unspecified) [NEBIVOLOL HYDROCHLORIDE],0.4783
3,C[C@]12CC[C@H](O)CC1=CC[C@@H]1[C@@H]2CC[C@]2(C)C(c3cccnc3)=CC[C@@H]12 [ABIRATERONE],0.3975
4,COc1ccc2c(O[C@@H]3C[C@H]4C(=O)N[C@]5(C(=O)NS(=O)(=O)C6CC6)C[C@H]5/C=C\CCCCN(C)C(=O)[C@@H]4C3)cc(-c3nc(C(C)C)cs3)nc2c1C,0.1824
5,C[C@H]1[C@H](OC(=O)CCC(=O)O)O[C@@H]2O[C@@]3(C)CC[C@H]4[C@H](C)CC[C@@H]1[C@@]24OO3 [ARTESUNATE],0.2142
6,Nc1ncnc2c1ncn2[C@@H]1O[C@H](CO)[C@@H](O)[C@@H]1O [VIDARABINE],-0.02251
7,C=C1/C(=C\C=C2/CCC[C@]3(C)[C@@H]([C@H](C)CC[C@@H](O)C(C)C)CC[C@@H]23)C[C@@H](O)C[C@@H]1O [TACALCITOL],0.4469
8,C[C@H](O)[C@H](O)[C@H]1CNc2nc(N)[nH]c(=O)c2N1 [SAPROPTERIN],0.04545
9,Cc1nc(NC(=O)N2CCC[C@H]2C(N)=O)sc1-c1ccnc(C(C)(C)C(F)(F)F)c1 [ALPELISIB],0.6194
10,CC(=O)O[C@H]1C[C@@H]2CC[C@@H]3[C@H](CC[C@@]4(C)[C@H]3C[C@H]([N+]3(C)CCCCC3)[C@@H]4OC(C)=O)[C@@]2(C)C[C@@H]1[N+]1(C)CCCCC1 [PANCURONIUM],0.09762
11,Cc1c(O)cccc1C(=O)N[C@@H](CSc1ccccc1)[C@H](O)CN1C[C@H]2CCCC[C@H]2C[C@H]1C(=O)NC(C)(C)C,0.1621
12,COc1cc(Nc2ncc(F)c(Nc3ccc4c(n3)NC(=O)C(C)(C)O4)n2)cc(OC)c1OC [R-406],0.1646
13,O=c1ncnc2n([C@H]3O[C@@H](CO)[C@H](O)[C@@H]3O)[nH]cc1-2 [ALLOPURINOL RIBOSIDE],0.1953
14,CC1(C)S[C@@H]2[C@H](NC(=O)[C@H](NC(=O)N3CCN(S(C)(=O)=O)C3=O)c3ccccc3)C(=O)N2[C@H]1C(=O)O [MEZLOCILLIN],0.1621
15,CC1(C)O[C@@H]2[C@@H](CO[C@@]3(COS(N)(=O)=O)OC(C)(C)O[C@@H]23)O1 [TOPIRAMATE],0.1748
16,CC(C)/N=c1\cc2n(-c3ccc(Cl)cc3)c3ccccc3nc-2cc1Nc1ccc(Cl)cc1 [CLOFAZIMINE],0.5936
17,Cc1ccccc1C(=O)Nc1ccc(C(=O)N2CCCC(N(C)C)c3ccccc32)cc1 (stereo unspecified) [MOZAVAPTAN],0.1836
18,N[C@@H](CCN[C@@H](CCN1CC[C@H]1C(=O)O)C(=O)O)C(=O)O,0.1041

# Reference: ChEMBL document CHEMBL4303122, “Identification of potential treatments for COVID-19 through artificial intelligence-enabled phenomic analysis of human cells infected with SARS-CoV-2” (2020)
